Results: PubChem BioAssay AID651717 (Broad Institute, 2012)
Screen size: about 1,200 compounds; about 950 (79%) were called active. So high a share suggests a set chosen from earlier hits. The list is a sample of the results. Measured potencies and affinities stand elsewhere. A number with no mark means an inactive call.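 The calls were made as follows: active = signal rises and fitted curve reaches 40% activity at or below the top valid tested dose, in every replicate test; inconclusive = replicate tests give mixed calls; inactive = the rest, including activity in the opposite direction.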

Experiment: compounds raising Bmi1 reporter signal – mouse embryonic stem cells, luciferase, cherry-pick, esBAF inhibitor project, dose response (AID 651717);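 also: luciferase knocked into Bmi1 locus with EF-1a renilla as cell number control; rising ratio signals esBAF inhibition which derepresses Bmi1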
Details: mESC Bmi1-luciferase reporter, firefly/renilla ratio, 24 h, stronger effect = higher value; at 35 µM unless noted

SMILES | max activity
C[C@H](CO)N1C[C@H](C)[C@@H](CN(C)C(=O)Nc2ccc(F)cc2)OCCCC[C@H](C)Oc2ccc(NC(=O)Nc3ccc4c(c3)OCO4)cc2C1=O | 15.2% [at 8 µM]
Cc1ccc(-n2nc(C(=O)c3ccccc3)n3c(=O)cc(-c4ccccc4)nc23)cc1 | 5.74% [at 16 µM]
Cc1ccc(C(=O)Nc2nc(=O)n(C(=O)c3ccccc3C)s2)cc1 | 38.3% [at 16 µM]
CC(C)c1ccc(NC(=O)C(c2ccccc2)N2CC(=O)Nc3ccccc32)cc1 (stereo not drawn) | 10.6%
C[C@@H]1CN([C@@H](C)CO)C(=O)c2cc(NC(=O)Nc3ccc4c(c3)OCO4)ccc2O[C@H]1CN(C)C(=O)Nc1ccc(C(F)(F)F)cc1 | -14.9%
C[C@@H]1CCCCO[C@@H](CN(C)C(=O)Nc2ccc3c(c2)OCO3)[C@H](C)CN([C@H](C)CO)C(=O)c2cc(NC(=O)Nc3ccc4c(c3)OCO4)ccc2O1 | 17.2% [at 16 µM]
C[C@@H]1CN([C@@H](C)CO)C(=O)c2cc(NC(=O)Nc3ccc4c(c3)OCO4)ccc2O[C@@H](C)CCCCO[C@@H]1CN(C)C(=O)Nc1ccc2c(c1)OCO2 | 18.2%
C[C@H](CO)N1C[C@H](C)[C@@H](CN(C)C(=O)Nc2ccc3c(c2)OCO3)OCCCC[C@H](C)Oc2ccc(NC(=O)Nc3ccc4c(c3)OCO4)cc2C1=O | 12.8%
O=C(CCCc1ccccc1)Nc1ccccc1C(F)(F)F | 21.6%
C[C@@H]1CN([C@@H](C)CO)C(=O)c2cc(NC(=O)Nc3ccc4c(c3)OCO4)ccc2O[C@@H](C)CCCCO[C@H]1CN(C)C(=O)Nc1ccccc1 | 33.3%
C[C@@H]1CCCCO[C@H](CN(C)C(=O)Nc2ccc(F)cc2)[C@H](C)CN([C@@H](C)CO)C(=O)c2cc(NC(=O)Nc3ccc4c(c3)OCO4)ccc2O1 | 7.08% [at 1 µM]
O=S(=O)(c1cccs1)N1CN(Cc2ccc(Cl)cc2)c2nc3ccccc3nc21 | -33.7%
COc1ccc(-c2nn(-c3ccccc3)cc2/C=C(\CC(=O)O)c2nc3ccccc3s2)cc1OC | 26.9%
C[C@@H]1CCCCO[C@@H](CN(C)S(=O)(=O)c2cn(C)cn2)[C@H](C)CN([C@H](C)CO)C(=O)c2cc(NC(=O)Nc3ccc4c(c3)OCO4)ccc2O1 | -9.02% [at 2.1 µM]
CN(c1ccc(O)cc1)S(=O)(=O)c1ccc2ccccc2c1 | 14.3% [at 8 µM]
CCCN(Cc1ccc(C)cc1)C(=O)c1ccc(CNS(=O)(=O)c2ccc(C(C)=O)cc2)cc1 | 33.1% [at 16 µM]
COc1cccc(CN(C(=O)c2cc3ccccc3oc2=O)C2CC2)c1 | 35% [at 8 µM]
O=C1NC[C@H](c2ccccc2)OC(=O)[C@@H](Cc2ccc(F)cc2)C/C=C\C[C@H]1CC(=O)N(CCO)Cc1ccccc1 | 25.5%
COC(=O)c1ccc2c(=O)n(CC3CCCO3)c(SCC(=O)Nc3ccccc3Cl)nc2c1 (stereo not drawn) | 24.8% [at 8 µM]

SMILES | max activity
C[C@@H]1CCCCO[C@@H](CN(C)C(=O)Nc2cccc3ccccc23)[C@H](C)CN([C@H](C)CO)C(=O)c2cc(NC(=O)C3CCCCC3)ccc2O1 | 28.2% [at 16 µM]
COc1ccc(CNC(=O)N(C)C[C@@H]2OCc3ccccc3-c3c(n(C)c4ccccc34)C(=O)N([C@H](C)CO)C[C@@H]2C)cc1 | -26.4% [at 30 µM]
COc1ccc(-c2cc(C(=O)N3CCCCCC3)no2)cc1OC | 32.3%
CS(=O)(=O)NN1C(=O)c2ccccc2NC1c1cc2ccccc2nc1Cl (stereo not drawn) | 18.4%
COc1ccc(C(=O)O/N=C(\N)c2ccc(OC)c(OC)c2)c(OC)c1 | 34.8%
O=C(NCC[C@@H]1CC[C@@H](NC(=O)Nc2cc(F)ccc2F)[C@H](CO)O1)Nc1ccc(Cl)cc1 | -11.9% [at 16 µM]
O=C(NCC[C@@H]1CC[C@H](NC(=O)Nc2cc(F)ccc2F)[C@H](CO)O1)Nc1ccc(Cl)cc1 | 29.7%
C[C@@H]1CN([C@H](C)CO)C(=O)c2c(c3ccccc3n2C)-c2ccccc2CO[C@H]1CN(C)C(=O)Nc1ccc2c(c1)OCO2 | -14.5%
CC(C)c1ccc(NC(=O)c2ccccc2NC(=O)C2CCCCC2C(=O)O)cc1 (stereo not drawn) | 41%
Cc1cccc(NC2SC(=O)N(c3ccccc3)C2=O)c1 (stereo not drawn) | 37.5%
O=C(/C=C/NNC(=O)c1ccccc1O)c1ccccc1 | 4.98% [at 4.2 µM]
CCn1c(CCNC(=O)c2cccs2)nnc1SCC(=O)Nc1nc(-c2ccccc2)cs1 | 32.7%
C[C@@H]1CCCCO[C@@H](CN(C)C(=O)Nc2ccccc2)[C@@H](C)CN([C@@H](C)CO)C(=O)c2cc(NC(=O)Nc3ccc4c(c3)OCO4)ccc2O1 | 13.1% [at 16 µM]
C[C@@H]1CCCCO[C@@H](CN(C)C(=O)Nc2cccc3ccccc23)[C@H](C)CN([C@H](C)CO)C(=O)c2cc(NC(=O)Cc3ccccc3)ccc2O1 | -4.4% [at 2.1 µM]
Brc1ccc(N=C/C=C/C=C/Nc2ccc(Br)cc2)cc1 | 9.66% [at 4.2 µM]
C[C@H](CO)N1C[C@H](C)[C@@H](CN(C)S(=O)(=O)c2cccs2)Oc2c(NC(=O)Nc3ccc4c(c3)OCO4)cccc2C1=O | -24.2%
COc1cccc(-c2cnc(C(O)c3ccc(F)cc3)[nH]2)c1 (stereo not drawn) | 32% [at 8 µM]
OC(c1ccccc1)c1ncc(-c2ccccc2F)[nH]1 (stereo not drawn) | -21.5%
CCc1ccc(C(O)c2ncc(-c3cccc(F)c3)[nH]2)cc1 (stereo not drawn) | -31.3%
